Among the data in PubChem BioAssay (NCI) are growth values, retold here.

Molecules are shown by their SMILES. This is part of a sample that, as a whole, favours compounds with a hit. Of some 83,000 tested, about 20% had one in any assay.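 Growth was measured after 48 h exposure to one concentration of compound in 96-well plates. Values under 10 count as active.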 Unmarked numbers belong to inactive results. Calls of active or inactive are those of the source.

Among the test systems are NCI-H23 lung; NCI-H226 lung; NCI-H322M lung; HOP-62 NSCLC; NCI-H460 lung; NCI-H522 lung; A549/ATCC NSCLC; 786-0 renal; COLO 205 colon.
What all share (assay): NCI-60 one-dose screen, 48 h (100 = growth as untreated, 0 = no growth, -100 = all killed)
Holding throughout (conditions): 10 µM

As to `O=C(O)CCC(=O)OC(C1CO1)C(OC(=O)CCC(=O)O)C1CO1` (stereo unspecified), the growth in the test on NCI-H23 lung is 102%; with NCI-H226 lung, 96.5%; in the test with NCI-H322M lung, 112%; in the test on HOP-62 NSCLC, 102%; in the test with NCI-H460 lung, 103%; with NCI-H522 lung it was 91%. The growth is 97.4% in the test with A549/ATCC NSCLC, 103% in the test with 786-0 renal and 99.9% with COLO 205 colon.
For `CSC[C@H](NC(=O)COc1cccc2cnccc12)C(=O)NC(Cc1ccccc1)C(O)C(=O)N1CSC[C@H]1C(=O)NC(C)(C)C` (stereo partly specified), the growth in the test on NCI-H23 lung is 106%; with NCI-H226 lung it was 105%; with NCI-H322M lung it was 95.7%; in the test on HOP-62 NSCLC it was 110%; with NCI-H460 lung it was 125%; with NCI-H522 lung, 72.3%. Besides, the growth in the test with A549/ATCC NSCLC is 110%; in the test with 786-0 renal, 80.3%; in the test with COLO 205 colon, 106%.
As for `C#CC(C(C)C)N(CCO)CCCC` (stereo unspecified), the growth in the test with NCI-H23 lung is 120%; with NCI-H226 lung, 96.6%; with NCI-H322M lung, 107%; in the test on HOP-62 NSCLC, 98.8%; with NCI-H460 lung, 101%; with NCI-H522 lung, 107%. Also, the values for the growth with A549/ATCC NSCLC, with 786-0 renal and with COLO 205 colon were 95.8%, 108% and 108%, respectively.
Consider `COCCCNC(=O)c1nnn2c1nc(N)c1cc(Cl)ccc12`, for which the growth with NCI-H23 lung is 98.4%; in the test with NCI-H226 lung it was 94.1%; in the test with NCI-H322M lung, 88.9%; in the test with HOP-62 NSCLC, 80.4%; with NCI-H460 lung, 102%; in the test on A549/ATCC NSCLC, 106%. Further, the growth with 786-0 renal was 96.6%; with COLO 205 colon, 77.7%.
Consider `O=C(Cc1ccc(OCc2ccccc2)cc1)NCc1ccc2c(c1)OCO2`, for which the growth with NCI-H23 lung was 78.3%; in the test on NCI-H226 lung it was 99.6%; in the test on NCI-H322M lung, 80.8%; with HOP-62 NSCLC, 77.9%; in the test with NCI-H460 lung, 28.7%; in the test on A549/ATCC NSCLC, 58.2%. Besides, the growth is 88.7% with 786-0 renal and 85.5% in the test with COLO 205 colon.
For the compound `CCCCN(CCCC)CCCO`, the growth with NCI-H23 lung is 104%; with NCI-H226 lung it was 104%; in the test with NCI-H322M lung, 136%; with HOP-62 NSCLC, 106%; with NCI-H460 lung, 109%; with A549/ATCC NSCLC, 106%. Besides, the growth with 786-0 renal is 109%; in the test on COLO 205 colon it was 105%.
Regarding `O=C(N/N=C\c1cc(Br)cc(Br)c1O)N/N=C/c1cc(Br)cc(Br)c1O`, the growth with NCI-H23 lung is 67.1%; in the test with NCI-H226 lung, 50.6%; in the test on NCI-H322M lung, 42.2%; in the test with HOP-62 NSCLC it was 52.8%; with NCI-H460 lung it was 69.8%; in the test on NCI-H522 lung, 22.3%. Further, the growth with 786-0 renal was 46.5%; in the test with COLO 205 colon it was 62.1%.
As for `CC1(C)/C(=C\CO)C2CCC1C2` (stereo unspecified), the growth with NCI-H23 lung was 103%; in the test with NCI-H226 lung, 98.1%; in the test with NCI-H322M lung, 103%; with HOP-62 NSCLC, 96.8%; in the test with NCI-H460 lung, 115%; in the test with NCI-H522 lung, 88.8%. The growth in the test with 786-0 renal is 101%; with COLO 205 colon it was 111%.
With `NC(CSC(c1ccccc1)(c1ccccc1)c1ccccc1)C(=O)O` (stereo unspecified), the growth in the test with NCI-H23 lung was 61.3%; with NCI-H226 lung it was 87.6%; in the test on NCI-H322M lung it was 43.9%; in the test with HOP-62 NSCLC it was 44.5%; with NCI-H460 lung it was 13.6%; in the test on A549/ATCC NSCLC, 25.7%. Moreover, the figures for the growth in the test with 786-0 renal and in the test with COLO 205 colon were 49.4% and 23.2%, respectively.
Take `CN(C)C(C)(C)CC(C)(C)C`: the growth is 103% in the test on NCI-H23 lung; 99.7% in the test with NCI-H226 lung; 116% with NCI-H322M lung; 104% in the test with HOP-62 NSCLC; 108% in the test on NCI-H460 lung; 108% in the test on A549/ATCC NSCLC. In addition, the growth is 100% in the test with 786-0 renal and 106% in the test on COLO 205 colon.
With `Clc1ccc(-c2n[nH]c3c2Cc2ccccc2-3)cc1Cl`, the growth with NCI-H23 lung was 84.6%; in the test with NCI-H226 lung, 94.4%; with NCI-H322M lung, 91.6%; with HOP-62 NSCLC, 95.1%; in the test with NCI-H460 lung, 105%; in the test on NCI-H522 lung, -7.44% (active). Further, the results for the growth in the test on A549/ATCC NSCLC, in the test on 786-0 renal and in the test with COLO 205 colon were 37.5%, 104% and 115%, respectively.
Take `NC(C(=O)O)c1ccc([N+](=O)[O-])cc1` (stereo unspecified): the growth was 105% in the test on NCI-H23 lung; 103% in the test with NCI-H226 lung; 111% in the test on NCI-H322M lung; 96.5% with HOP-62 NSCLC; 108% in the test on NCI-H460 lung; 109% with A549/ATCC NSCLC. In addition, the growth was 109% with 786-0 renal and 104% in the test with COLO 205 colon.
With `COc1cc(/C=C/C(=O)c2ccccc2)cc(OC)c1OC`, the growth in the test with NCI-H23 lung is 78.1%; with NCI-H226 lung it was 98.7%; with NCI-H322M lung, 95.5%; with HOP-62 NSCLC, 104%; in the test with NCI-H460 lung, 70.7%; in the test with A549/ATCC NSCLC it was 89.4%. Moreover, the values for the growth in the test on 786-0 renal and in the test on COLO 205 colon were 89% and 48%, respectively.
As to `O=C(NCO)c1ccccc1`, the growth in the test on NCI-H23 lung is 109%; with NCI-H226 lung, 101%; in the test on NCI-H322M lung it was 91.6%; in the test on HOP-62 NSCLC, 97.8%; in the test on NCI-H460 lung it was 105%; in the test with A549/ATCC NSCLC, 106%. For the same compound, the growth in the test with 786-0 renal is 108%; in the test with COLO 205 colon, 106%.
